Measurements: PubChem BioAssay AID463173 (ICCB-Longwood Screening Facility, Harvard Medical School, 2010)
In all, about 52,000 compounds went through this assay and about 1,700 (3.3%) were called active. Many of the other results were omitted from the sample, so actives are more common in it than they were. Values without a mark were called inactive. Rule as the data show it: active = survival mostly below about 52% (no sharp cut-off); inactive = mostly above about 56%.

System: Wild type
Experiment: S. aureus survival, RN4220 and DeltatarO strains – OD600, teichoic acid synthesis inhibitors, primary screen (AID 463173)
Conditions: S. aureus RN4220 wild type/DeltatarO growth, OD600, 18 h, active compounds read low, screened at 18.75 µg/mL (by protocol)

Row | Compound | survival
1 | COC(=O)c1cc2oc3ccccc3c2n1Cc1ccc(C)cc1 | 82%
2 | CCc1ccc2occ(CC(=O)N(Cc3ccccc3)C3CCS(=O)(=O)C3)c2c1 (stereo not drawn) | 77%
3 | CCOC(=O)c1c(C)oc2c1cc(NS(=O)(=O)c1ccc(C)cc1)c1ccccc12 | 86%
4 | Cc1ccc(-c2nn(CC(=O)NC3CCCCC3)c3c2cnc2ccccc23)cc1 | 75%
5 | N#C/C(=C\c1ccc(F)cc1)c1nc(-c2ccc(-c3ccccc3)cc2)cs1 | 74%
6 | Cc1ccnc(NC(c2cccc(O)c2)c2ccc3ccc(C)nc3c2O)c1 (stereo not drawn) | 74%
7 | COc1nc(-c2ccc(C)cc2)ccc1-c1noc(-c2ccc(C(C)(C)C)cc2)n1 | 32%
8 | CCOC(=O)CCNC(=O)N1CCN(S(=O)(=O)c2ccc3c(ccn3C)c2)CC1 | 113%
9 | CCN(C(=O)CSc1nnc(-c2cc(OC)c(OC)c(OC)c2)o1)c1ccccc1 | 87%
10 | Cc1ccc2nc(N3CCC(C(=O)N4CCN(c5cccc(Cl)c5)CC4)CC3)[nH]c2c1 | 74%
11 | CC(C)CCn1c(SCc2cccc(F)c2)nc2ccsc2c1=O | 76%
12 | COc1ccc2c(c1)N(C)/C(=C1/SC(=S)N(C)C1=O)S2 | 122%
13 | COc1ccc(CNc2nc(-c3ccc(Cl)cc3)cc(C(F)(F)F)n2)cc1 | -4% (active)
14 | Cc1oc2c(C)c3oc(=O)c(CC(=O)N4CCCCC4)c(C)c3cc2c1C | 83%
15 | COc1ccc(NC(=O)N(C(C)C)C2CCN(C(C)=O)CC2)c(OC)c1 | -4% (active)
16 | CC1CCN(c2nc3ccc(C(=O)N4CCN(c5ccccc5)CC4)cc3s2)CC1 | 64%
17 | CCn1c(=O)c2cc(C(=O)NCc3ccc(F)cc3Cl)sc2c2ccccc21 | 81%
18 | O=C(Cn1c(-c2cccs2)cc2ccccc21)NCCCN1CCN(c2ccc(F)cc2)CC1 | 136%
19 | COc1ccccc1N1CCN(C(=O)c2ccc(CS(=O)c3ccccc3C)o2)CC1 (stereo not drawn) | 75%
20 | COC(=O)c1cc2oc(C)cc2n1Cc1ccc(C)cc1 | 68%
21 | Cc1cc2n(n1)C(c1ccccc1)Nc1ccccc1-2 (stereo not drawn) | 123%
22 | Cc1ccc(CN2C(=O)c3ccccc3CC2(C)C(=O)NC2CCCCC2)cc1 (stereo not drawn) | 84%

Row | Compound | survival
23 | Cc1ccc(Cl)cc1N1CCN(C(c2ccc(F)cc2)c2nnc(-c3ccccc3)o2)CC1 (stereo not drawn) | 50%
24 | CC(C)C(NS(=O)(=O)c1cccc2cccnc12)C(=O)Nc1ccc(OC(F)(F)F)cc1 (stereo not drawn) | 100%
25 | COc1ccc(CNC(=O)Cn2c(SCC(=O)Nc3ccc(OC)cc3)nc3ccccc32)cc1 | 69%
26 | CCc1cccc(NC(=O)CCn2nc(C)cc2C)c1 | 77%
27 | CCC1CCCCN1CCCNC(=O)c1ccc2c(c1)sc1nc(-c3ccc(F)cc3)cn12 (stereo not drawn) | 6% (active)
28 | COc1ccc(-c2nc3scc(CCNS(=O)(=O)c4ccccc4F)n3n2)cc1 | 57%
29 | COc1ccc(F)cc1S(=O)(=O)NCC(c1ccco1)S(=O)(=O)c1cccs1 (stereo not drawn) | 81%
30 | CCc1nc(Nc2ccc(F)c(Cl)c2)c2c3c(sc2n1)CCCC3 | -1% (active)
31 | CCn1c(O)c(C=Nc2cccc(O)c2)sc1=S | 115%
32 | CCSc1nc2sc3c(c2c(=O)n1-c1ccc(C)cc1)CCCC3 | 0% (active)
33 | Cc1nc2nc(NC(=O)c3ccc(F)cc3)[nH]n2c(=O)c1Cc1ccccc1 | 88%
34 | COC(=O)c1c(SC)nc2ccccc2c1OCc1ccc(C)cc1 | 75%
35 | CCN1CCC(N(Cc2ccc3c(c2)OCO3)C(=O)Nc2cccc(C)c2C)CC1 | 83%
36 | O=C(Nc1ccccc1)c1cn(-c2ccccc2)nc1-c1ccccc1 | 86%
37 | COc1cc(NC(=O)C(CCS(C)(=O)=O)N2Cc3ccccc3C2=O)cc(OC)c1OC (stereo not drawn) | 14% (active)
38 | Cc1ccccc1Cn1c(CCCNC(=O)C2CCCCC2)nc2ccccc21 | 101%
39 | CCN(C(=O)CCc1nc(-c2ccc(C)cc2)no1)c1cccc(Cl)c1 | -1% (active)
40 | COc1ccc(-c2nc3sc(CCNS(=O)(=O)c4c(C)cc(C)cc4C)c(C)n3n2)cc1 | -3% (active)
41 | CC(=O)N1CCc2c(sc(NC(=O)CSc3ccccc3)c2-c2nc3ccccc3s2)C1 | 120%
42 | CCc1cccc(C)c1NC(=O)CCS(=O)(=O)c1cc(Br)cc2c1N(C(=O)C1CC1)CC2 | 85%
43 | CCc1c(C)nc2nncn2c1NCc1ccccc1 | 86%
44 | COc1ccc(CNC(=O)c2cc3c(s2)-c2ccccc2OC3)cc1 | 92%

Row | Compound | survival
45 | COc1ccc(NS(=O)(=O)c2ccc3[nH]c4c(c3c2)CCCCC4)cc1 | 127%
46 | CC(C)c1ccc(NC(=O)CN2C(=O)CSc3ccc(S(=O)(=O)N4CCCC4)cc32)cc1 | 91%
47 | Cc1cccc(-c2nc(CCNC(=O)Cc3ccccc3)cs2)c1 | -1% (active)
48 | COc1ccccc1C(=O)Nc1c(C(=O)c2ccccc2)oc2ccccc12 | -3% (active)
49 | CCN(C(=O)c1cc2c(=O)oc3ccccc3c2s1)c1cccc(C(F)(F)F)c1 | 131%
50 | CCCCOc1ccc(Cn2c(=O)oc3ccccc32)cc1 | 113%
51 | CC(=O)c1cccc(NC(=O)c2cc(-c3ccc4c(c3)OCCO4)on2)c1 | 77%
52 | COc1ccc(OC)c(-c2nc3c(C#N)c[nH]n3c2NC2CCCCC2)c1 | 102%
53 | CCc1nn(CC(=O)NCC(C)c2ccccc2)c(=O)c2cc3c(OC)cccc3n12 (stereo not drawn) | 89%
54 | COc1ccccc1N1CCN(CCC(=O)Nc2cccc(F)c2)CC1 | 76%
55 | CCNC(=O)c1ccc(CSc2nc3cccnc3n2Cc2ccc(OC)cc2)cc1 | -3% (active)
56 | CCCOc1ccc(-c2nc(N3CCC(C)CC3)c3ccccc3n2)cc1 | -2% (active)
57 | CCOc1cc(CNc2ccc(O)cc2)cc(Br)c1OCc1ccccc1 | -5% (active)
58 | Cc1ccc(CNC(=O)CN2Cc3ccccc3C2=O)cc1 | 76%
59 | Cc1ccc(-c2nc(CCNC(=O)C(=O)Nc3ccc(F)cc3F)cs2)cc1 | 63%
60 | COc1cccc(C(=O)Nc2nc(-c3nnn(-c4cc(C)ccc4C)c3C)ns2)c1 | 72%
61 | Cc1cc2nnc(SCc3ccc(F)cc3)n2c2ccccc12 | -2% (active)
62 | CC1=C(c2ccc(C)c(C)c2)S(=O)(=O)N=C1N1CCC(C(=O)N2CCCCC2)CC1 | 129%
63 | COc1cccc2cc(-c3nc4ccc(C)cc4[nH]3)c(=O)oc12 | 73%
64 | Cc1ccc(-c2ccc(=O)n(CC(=O)NCCc3ccc(Cl)cc3)n2)cc1 | 73%
65 | O=C(Nc1nnc(S(=O)(=O)N2CCCc3ccccc32)s1)c1ccccc1 | 31%
66 | CCOc1cccc(CNc2ccc(O)cc2)c1OCc1ccccc1Cl | 54%

Row | Compound | survival
67 | CCc1ccc(C(=O)c2cn(CC(=O)Nc3ccc(OC)c(Cl)c3)c3nc(C)ccc3c2=O)cc1 | 119%
68 | Cc1ccc(CCNC(=O)c2sc3ncccc3c2-n2c(C)ccc2C)cc1 | 75%
69 | Cc1ccc(C(=O)Nc2nc(-c3nnn(-c4cccc(Cl)c4C)c3C)ns2)cc1C | 136%
70 | Cc1cc(C)cc(NC(=O)CSc2nc3c(cnn3-c3ccc(F)cc3)c(=O)[nH]2)c1 | 65%
71 | COc1cccc(Cn2c(=O)n(-c3cccc(Cl)c3C)c(=O)c3c4c(sc32)CN(C(C)=O)CC4)c1 | 75%
72 | CCOc1ccc(NC(=O)CCSc2nc(-c3ccc4c(c3)OCO4)cc(C(F)(F)F)n2)cc1 | 72%
73 | COc1ccc2c(C)cc(SCC(=O)Nc3nsc(-c4ccccc4C)n3)nc2c1 | 1% (active)
74 | Cc1ccc2nc(CSc3nnc(NC(=O)COc4ccccc4F)s3)cc(=O)n2c1 | 81%
75 | Cn1c(-c2ccccc2)nc2cc(N)ccc21 | 105%
76 | Cc1nc(SCc2ccccc2Cl)c(C#N)c(C)c1C | -2% (active)
77 | O=C(CSc1nccn1Cc1ccccc1)Nc1ccc2c(c1)OCO2 | 138%
78 | CCS(=O)(=O)c1oc(-c2ccc(F)cc2)nc1S(=O)(=O)c1ccc(Br)cc1 | -1% (active)
79 | CCOC(=O)C1CCCN(C(=O)c2ccc(OCC)cc2)C1 (stereo not drawn) | 117%
80 | Cc1cccc(NC(=O)c2cc3c(C)nn(-c4ccccc4)c3s2)c1 | -2% (active)
81 | Cc1ccc2cccc(NC(=O)c3ccc(-c4cccc(Cl)c4)o3)c2n1 | 66%
82 | CC1CCCN(S(=O)(=O)c2ccc(S(=O)(=O)N(Cc3cccs3)Cc3cccs3)cc2)C1 (stereo not drawn) | 112%
83 | CCc1nc(NCCCO)c2nnn(Cc3ccccc3F)c2n1 | 106%
84 | CSc1nc2sc3c(c2c(=O)n1-c1ccccc1C)CCCC3 | 99%
85 | COc1ccc(C(=O)NCCn2cc(SCc3cccc(F)c3)c3ccccc32)cc1OC | 68%
86 | CC1CCN(C(=O)c2c(NC(=O)c3ccccc3F)sc3c2CCC(C(C)(C)C)C3)CC1 (stereo not drawn) | -2% (active)
87 | CC1CCCCN1C(=O)CSc1nc(C2CC2)nc2ccccc12 (stereo not drawn) | 110%
88 | COc1ccc2nc(N(Cc3cccnc3)C(=O)c3ccco3)sc2c1 | 70%
